Source: PubChem BioAssay (National Center for Advancing Translational Sciences (NCATS))
Shown are actives, neighbours in structure and some others; about 6.5% of the full set was active somewhere.
Lassa entry inh – qHTS for Inhibitors of binding or entry into cells for Lassa Virus | Lassa virus pseudotype entry inhibition, cell reporter | actives 1.2% (n = 300,000) | Potency, µM (series often up to 37.9 µM), without a hit: top-dose activity change, negative = inhibition, usual class: inhibitors | AID 540256, 2011; calls by dose curve; tested in HEK293 cells; also: potency is read from the fitted curve at half-maximal effect; nearly all actives have a fitted effect of over 50% in size
HCMV antiviral – qHTS Assay for inhibitors of the human cytomegalovirus (HCMV). HFF cells, HCMV-luciferase reporter, 72 h; active compounds read low. activity change, negative = inhibition, % at 57.5 µM. actives 4.5% (n = 410,000); in the data active = activity change below about -60%; inconclusive = no clear call, values can overlap the other calls; inactive = above about -39%
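Human foreskin fibroblasts infected with luciferase-reporter HCMV at MOI 1 PFU/cell, compounds at two doses. Luciferase measured 72 h post infection; normalized to buffer-only basal and Salinomycin (10uM) controls.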
Marburg entry inh – qHTS for inhibitors of binding or entry into cells for Marburg Virus; Marburg virus pseudotyped entry inhibition, cell reporter; Potency, µM (series often up to 37.8 µM), without a hit: at the top dose activity change, negative = inhibition, usual class: inhibitors; actives 1.8% (n = 300,000); AID 540276, 2011; calls by dose curve; tested in HEK293 cells; also: potency is read from the fitted curve at half-maximal effect
FMDV inh – High Throughput Screening for Foot and Mouth Disease Virus Antivirals | FMDV antiviral cell-based qHTS | AID 1159524, 2015 | actives 1.2% (n = 410,000) | Potency, µM (top dose mostly 57.9 µM), for the others: top-dose activity change, negative = inhibition, actives largely listed as inhibitors; calls by dose curve; tested in HEK293T cells; also: read-out not given here; potency is read from the fitted curve at half-maximal effect; nearly all actives have a fitted effect of over 45% in size
VACV mCherry inh – qHTS for Stage-Specific Inhibitors of Vaccinia Orthopoxvirus: mCherry Reporter Primary qHTS; Vaccinia virus mCherry reporter infection, fluorescence; Potency, µM (highest dose often 36.5 µM), inactives show top-dose activity change, negative = inhibition, hits mostly inhibitors; actives 0.63% (n = 310,000); AID 720579, 2013; calls by dose curve; tested in A549 cells; also: potency is read from the fitted curve at half-maximal effect; nearly all actives have a fitted effect of over 35% in size
VACV Venus inh – qHTS for Stage-Specific Inhibitors of Vaccinia Orthopoxvirus: Venus Reporter Primary qHTS | Potency, µM (doses to about 36.5 µM), inactives show top-dose activity change, negative = inhibition, actives largely listed as inhibitors | Vaccinia virus Venus reporter expression, fluorescence | AID 720580, 2013 | actives 0.46% (n = 330,000); calls by dose curve; tested in A549 cells; also: potency is read from the fitted curve at half-maximal effect; nearly all actives have a fitted effect of over 30% in size
Starred values were filed as active, the others as inactive; [ ] = dose if it differs, or a comment. % is scaled to controls: 0 for no effect and ±100 for the full control effect.

Cc1cc2ccccn2c1C(=O)c1ccc(S(=O)(=O)N(C)C)cc1 was read as Lassa entry inh -13%[46.1 µM], HCMV antiviral -66*, Marburg entry inh -2%[46.1 µM], FMDV inh inconclusive, VACV mCherry inh -14% and VACV Venus inh -17%.
CCc1ccccc1NC(=O)c1ccc2[nH]c(C)c(C)c2c1 was read as Lassa entry inh inconclusive, HCMV antiviral 83, FMDV inh 36%, VACV mCherry inh -23% and VACV Venus inh -18%.
`CCCSCCCNC(=O)CN1C(=O)CCn2nc(-c3cn(C)c4ccccc34)cc21` gave Lassa entry inh 0%[46.1 µM], HCMV antiviral 6, FMDV inh -14%, VACV mCherry inh -2% and VACV Venus inh -4%.
Screening Cc1cc(C(=O)N/N=C/c2ccncc2)c(C)o1 returned Lassa entry inh -5%, HCMV antiviral 18, Marburg entry inh -13%, FMDV inh 0%, VACV mCherry inh -14% and VACV Venus inh -1%.
Screening O=C(NNC(=S)Nc1ccc(C(=O)O)c(O)c1)c1ccncc1 returned Lassa entry inh -25%[46.1 µM], HCMV antiviral 0, Marburg entry inh inconclusive, FMDV inh 13µM*, VACV mCherry inh inconclusive and VACV Venus inh 0%.
Cc1cc(C(=O)NCc2nc(-c3ccccc3NC(=O)C3CCCO3)oc2C)nc(C)n1 (configuration not stated) was read as FMDV inh -3%, VACV mCherry inh -17% and VACV Venus inh -21%.
Screening Cn1cc(Cl)c(C(=O)Nc2nc3ccccc3s2)n1 returned Lassa entry inh inconclusive, HCMV antiviral -24, Marburg entry inh 8.2µM*, VACV mCherry inh inactive and VACV Venus inh -11%.
For C(=N\Nc1nc(Nc2ccccc2)nc(N2CCOCC2)n1)/c1c[nH]c2ccccc12 the results were Lassa entry inh inconclusive, HCMV antiviral 1, Marburg entry inh 0.073µM* and FMDV inh 3%.
For COc1cc(NC(=O)NC(C)c2c(-n3cccc3)sc3c2CCN(C)C3)cc(OC)c1 (configuration not stated) the results were Lassa entry inh inconclusive, HCMV antiviral -22, FMDV inh -19%, VACV mCherry inh -26% and VACV Venus inh -14%.
CCN(CC)S(=O)(=O)c1ccc(O)c(NC(=O)c2cc(-c3cc(OC)c(OC)c(OC)c3)nc3ccccc23)c1 was read as Lassa entry inh inconclusive, Marburg entry inh 10µM*, FMDV inh inconclusive, VACV mCherry inh -15% and VACV Venus inh -20%.
For Cc1ccc2nc(CSc3nnc(-c4ccco4)o3)cc(=O)n2c1 the results were Lassa entry inh 6%, HCMV antiviral -21, Marburg entry inh -9% and FMDV inh -9%.
CCOC(=O)c1c(C)nc2sc(C(=O)Nc3ccc(C(C)=O)cc3)c(N)c2c1-c1ccc(OC)cc1 was read as Lassa entry inh inconclusive, HCMV antiviral 6, Marburg entry inh 2.8µM*, FMDV inh inconclusive and VACV Venus inh inconclusive.
`O=C1CC(c2ccccc2)=Nc2ccc(Br)cc2N1` gave Lassa entry inh inconclusive, HCMV antiviral -68*, Marburg entry inh inconclusive, FMDV inh 7%, VACV mCherry inh -27% and VACV Venus inh -25%.
Screening Cc1ccc(C)c(S(=O)(=O)N2CCCOC2CNC(=O)C(=O)NCCc2ccccc2)c1 (configuration not stated) returned Lassa entry inh inconclusive, HCMV antiviral inconclusive, Marburg entry inh inconclusive, FMDV inh -8%, VACV mCherry inh -9% and VACV Venus inh -30%.
`COc1ccc(/C=C/c2c([N+](=O)[O-])c(=O)n(C)c(=O)n2C)cc1O` gave Lassa entry inh -24%, HCMV antiviral -103*, Marburg entry inh inconclusive and FMDV inh inconclusive.
`CC1CCC2(C(=O)O)CCC3(C)C(=CCC4C3(C)CCC3[C@@]4(C)CC(O)C(O)[C@@]3(C)CO)C2C1C` (some centres not stated) gave FMDV inh -5%, VACV mCherry inh -1% and VACV Venus inh 1%.
`COC(=O)c1c(C)sc(-c2c(-c3ccc(F)cc3)[nH]c3[nH]c(=O)[nH]c(=O)c23)c1O` gave Lassa entry inh inconclusive, HCMV antiviral -11, Marburg entry inh inconclusive, FMDV inh -8%, VACV mCherry inh 1% and VACV Venus inh -5%.
For CC(=O)c1cccc(NC(=O)Cc2cccs2)c1 the results were Lassa entry inh 4%, HCMV antiviral 22, Marburg entry inh 14% and FMDV inh 25%.
`Cc1ccc(Cl)cc1N1CCN(C(=O)C2CCN(S(=O)(=O)c3c(C)nn(C)c3C)CC2)CC1` gave Lassa entry inh inconclusive, HCMV antiviral -37, Marburg entry inh inconclusive, FMDV inh 32µM*, VACV mCherry inh -9% and VACV Venus inh -24%.
`Cc1cc(N/N=C/c2ccc([N+](=O)[O-])o2)nc2ccccc12` gave Lassa entry inh 1%, HCMV antiviral -79*, Marburg entry inh inconclusive, FMDV inh -24%, VACV mCherry inh inconclusive and VACV Venus inh 4%.
For COc1ccc(NC(=O)Cn2cnc3c(oc4ccccc43)c2=O)cc1OC the results were Lassa entry inh -31%[46.1 µM], HCMV antiviral 9, FMDV inh 15%, VACV mCherry inh -1% and VACV Venus inh -7%.
`CCCCc1ccc(NC(=S)NCc2cccs2)cc1` gave Lassa entry inh -10%, HCMV antiviral -80*, Marburg entry inh -26% and FMDV inh 45%.
`CO[C@H]1[C@H](NC(=O)c2ccco2)c2ccccc2C12CCN(Cc1cc(Cl)ccc1O)CC2` gave FMDV inh -21%, VACV mCherry inh inconclusive and VACV Venus inh -24%.
`O=C(CNC(=O)c1ccccc1)OCC(=O)c1ccc2ccccc2c1` gave VACV mCherry inh 17% and VACV Venus inh 13%.
`COc1ccc(CNC(=O)COC(=O)C2CCC(C(C)(C)C)CC2)cc1` (configuration not stated) gave Lassa entry inh inconclusive, HCMV antiviral -77*, Marburg entry inh inconclusive, FMDV inh inconclusive, VACV mCherry inh -18% and VACV Venus inh -15%.
For CCn1c(=O)c(C(=O)CN2c3ccccc3CC2C)c(N)n(Cc2ccccc2)c1=O (configuration not stated) the results were Lassa entry inh inconclusive, HCMV antiviral -30, Marburg entry inh inconclusive, FMDV inh -28%, VACV mCherry inh -1% and VACV Venus inh -19%.
